Source: PubChem BioAssay (NCATS)
Records with an inconclusive call do not appear. The source made the active and inactive calls. Unless noted, calls come from the whole dose curve; as a rule, active = well fitted curve in the direction sought with a large enough effect; inconclusive = small, poorly fitted or top-dose-only effect, or another doubt; inactive = no such curve, though single readings can be large; an effect the other way counts as inactive or inconclusive.

What was measured:
[1] = Cell Viability - LYMP2-005 (AID 967);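 note: series mostly up to about 92 µM; plate controls were DMSO only for no effect and 92 µM tetraoctylammonium bromide control for full effect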
Procedure, shortened: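 Steps: seed 2500 LYMP2-005 cells/well, incubate 5 h at 37 C, add compound, incubate 24 h at 37 C, add CellTiter-Glo, wait 30 min at RT, read luminescence. Concentration-response data fitted to Hill equation for AC50.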

[2] = Cell Viability - LYMP2-009 (AID 968);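 note: series mostly up to about 92 µM; 0% = DMSO alone and the full-kill end = tetraoctylammonium bromide at 92 µM; nearly all actives have a fitted effect of over 55% in size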
[3] = Cell Viability - LYMP2-011 (AID 969);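 note: 0% = DMSO only and full inhibition = 92 µM tetraoctylammonium bromide; nearly all actives have a fitted effect of over 60% in size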
Procedure, shortened: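 Acute toxicity is scored as a concentration-dependent drop in intracellular ATP of a human lymphoblastoid line after 24 hr treatment. Values are AC50s modeled with the Hill equation.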

[4] = Cell Viability - LYMP2-013 (AID 970);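 note: series mostly up to about 92 µM; 0% = DMSO only and full inhibition = tetraoctylammonium bromide control; nearly all actives have a fitted effect of over 55% in size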
Procedure, shortened: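 Acute toxicity was measured in human lymphoblastoid cells (2500/well) exposed to compound titrations for 24 hr, with ATP luminescence (CellTiter-Glo) as read-out and AC50 fitted by Hill equation.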

[5] = Cell Viability - LYMP2-015 (AID 971);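 note: 0% = DMSO only and full effect = 92 µM tetraoctylammonium bromide; nearly all actives have a fitted effect of over 55% in size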
Procedure, shortened: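 Acute toxicity was scored as a concentration-dependent drop in intracellular ATP in lymphoblastoid cells after 24 hr compound exposure in complete medium. Detection used CellTiter-Glo luciferase luminescence.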

[6] = Cell Viability - LYMP2-017 (AID 972); note: series mostly up to about 92 µM; % is set by controls: 0 for no effect and ±100 for the full control effect; nearly all actives have a fitted effect of over 55% in size
Procedure, shortened: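 Steps: plate 2500 lymphoblastoid cells per well; incubate 5 hr at 37 C; add compound across a concentration series and incubate 24 hr at 37 C; add CellTiter-Glo and read luminescence after 30 min at room temperature; fit Hill curves for AC50.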

[7] = Cell Viability - LYMP2-021 (AID 974)
Procedure, shortened: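 Concentration-response cytotoxicity in a human lymphoblastoid line: 24 hr treatment at 37 C in complete culture medium, tetraoctylammonium bromide as positive control, luminescent ATP quantitation as viability measure.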

[8] = Cell Viability - LYMP2-023 (AID 975)
Procedure, shortened: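 Concentration-dependent drop in intracellular ATP measures acute cytotoxicity in a human lymphoblastoid line treated for 24 hours in complete culture medium. AC50 values are taken from Hill-equation fits of qHTS data.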

[9] = Cell Viability - LYMP2-025 (AID 976);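 note: series mostly up to about 92 µM; plate controls were DMSO only for no effect and tetraoctylammonium bromide control for full effect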
Procedure, shortened: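 In qHTS format, LYMP2-025 lymphoblastoid cells in complete culture medium received compound for 24 hr; ATP-based CellTiter-Glo signal gave viability, with AC50 derived by Hill equation.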

[10] = Cell Viability - LYMP2-002 (AID 977);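 note: series mostly up to about 92 µM; compound exposure lasted 24 h at 37 °C; plate controls were DMSO only for no effect and 92 µM tetraoctylammonium bromide for full effect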
Procedure, shortened: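 Human lymphoblastoid LYMP2-002 cells, 2500 per well, exposed to compounds for 24 h at 37 C in complete medium; viability read as intracellular ATP by CellTiter-Glo luminescence, AC50 from Hill fits.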

[11] = Cell Viability - LYMP2-006 (AID 978); note: series mostly up to about 92 µM; % is set by controls: 0 for no effect and ±100 for the full control effect; nearly all actives have a fitted effect of over 60% in size
Procedure, shortened: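 qHTS, 1536-well; 2500 cells/well, 5 hr 37 C; cpd 24 hr 37 C; CellTiter-Glo 30 min RT; luminescence. Tetraoctylammonium bromide pos. ctrl. AC50 via Hill eqn.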

[12] = Cell Viability - LYMP2-007 (AID 979);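 note: cells exposed to compound for 24 h before reading; 0% = DMSO only and the negative end = 92 µM tetraoctylammonium bromide; nearly all actives have a fitted effect of over 60% in size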
Procedure, shortened: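 Acute toxicity is scored as a concentration-dependent fall in intracellular ATP in human lymphoblastoid cells treated 24 hr at 37 C, measured by luciferase luminescence; Hill-equation modelling yields AC50.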

[13] = Cell Viability - LYMP2-008 (AID 980); note: % is set by controls: 0 for no effect and ±100 for the full control effect; nearly all actives have a fitted effect of over 60% in size
Procedure, shortened: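 Acute cytotoxicity is scored as concentration-dependent loss of cellular ATP in a human lymphoblastoid line after 24 hr treatment at 37 C. ATP is quantified by luciferase luminescence.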

[14] = Cell Viability - LYMP2-010 (AID 981)
Procedure, shortened: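 Acute toxicity is scored as a concentration-dependent loss of cellular ATP in human lymphoblastoid cells after 24 hr compound exposure in complete medium. Tetraoctylammonium bromide is the positive control.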

[15] = Cell Viability - LYMP2-012 (AID 982)
[16] = Cell Viability - LYMP2-014 (AID 983);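 note: series mostly up to about 92 µM; plate controls were DMSO only for no effect and 92 µM tetraoctylammonium bromide for full effect; nearly all actives have a fitted effect of over 50% in size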
Procedure, shortened: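 Decrease in intracellular ATP after 24 hr treatment at 37 C, measured by luciferase luminescence, indicated cytotoxicity. Concentration-response data were fitted with the standard Hill equation to give AC50.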

[17] = Cell Viability - LYMP2-016 (AID 984)
Procedure, shortened: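 qHTS, 1536-well: 2500 LYMP2-016 cells/well, 5 hr 37 C, compound added, 24 hr 37 C, CellTiter-Glo 30 min RT, luminescence. Tetraoctylammonium bromide positive control. AC50 via Hill fit.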

[18] = Cell Viability - LYMP2-018 (AID 985);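 note: compound exposure lasted 24 hr at 37 °C; plate controls were DMSO only for no effect and tetraoctylammonium bromide at 92 µM for full effect; nearly all actives have a fitted effect of over 50% in size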
Procedure, shortened: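 Acute cytotoxicity is scored as a concentration-dependent drop in intracellular ATP after 24 hr exposure of the lymphoblastoid line in complete culture medium, measured by luciferase luminescence. Potency is expressed as AC50 from Hill modelling.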

[19] = Cell Viability - LYMP2-020 (AID 986)
Procedure, shortened: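 Acute cytotoxicity in a human lymphoblastoid line is scored as a concentration-dependent fall in cellular ATP after 24 hr at 37 C in complete medium. The positive control is tetraoctylammonium bromide, and potency is given as Hill-fit AC50.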

[20] = Cell Viability - LYMP2-022 (AID 987)
Procedure, shortened: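 Acute toxicity in a human lymphoblastoid line is scored as decreased intracellular ATP after 24 hr compound treatment at 37 C. ATP is measured by CellTiter-Glo luminescence; curves are fitted with the Hill equation to give AC50.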

[21] = Cell Viability - LYMP2-024 (AID 988)
Procedure, shortened: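 Acute toxicity is measured as concentration-dependent loss of intracellular ATP in a human lymphoblastoid line treated 24 hours at 37 C. Luciferase luminescence quantifies ATP; AC50 values come from standard Hill-equation modelling.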

[22] = Cell Viability - LYMP2-026 (AID 989); note: % is set by controls: 0 for no effect and ±100 for the full control effect; nearly all actives have a fitted effect of over 50% in size
Procedure, shortened: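 Concentration-dependent loss of intracellular ATP in human lymphoblastoid cells after 24 hr at 37 C, quantified by luciferase luminescence. AC50 derived from standard Hill equation.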

[23] = Cell Viability - LYMP1-002 - Assay at 24 hr (AID 993); note: % is set by controls: 0 for no effect and ±100 for the full control effect
Procedure, shortened: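 qHTS, LYMP1-002 lymphoblastoid, 24 h cpd, 37 C, CellTiter-Glo ATP luminescence; AC50 via Hill eq.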

[24] = Cell Viability - LYMP1-002 - Assay at 40 hr (AID 994)
Procedure, shortened: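 Viability in the human lymphoblastoid line was measured as intracellular ATP via CellTiter-Glo after 40 hr compound exposure. Tetraoctylammonium bromide served as positive control.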

[25] = molecular target: ATP-dependent 6-phosphofructokinase (Trypanosoma brucei brucei) (UniProt O15648); test: qHTS Assay to Find Inhibitors of T. brucei phosphofructokinase: hit validation (AID 492961);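 note: luminescence reports ADP formed as PFK phosphorylates fructose-6-phosphate with ATP; series mostly up to about 51 µM; % is set by controls: 0 for no effect and ±100 for the full control effect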
Procedure, shortened: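 Compounds titrated; %activity normalized to 0x and 1x enzyme controls, curve-fitted. Readout: ADP-Glo luminescence after 45 min room-temperature reaction of 1.25 nM PFK, 0.1 mM ATP, 0.5 mM F6P, pH 8.0.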

[26] = molecular target: Ubiquitin carboxyl-terminal hydrolase 1 (Homo sapiens) (UniProt O94782); test: Inhibitors of USP1/UAF1: Pilot qHTS (AID 504865);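 note: rhodamine fluorescence freed from ubiquitin-rhodamine substrate followed over time; top concentration of the series differs between compounds; % is set by controls: 0 for no effect and ±100 for the full control effect; nearly all actives have a fitted effect of over 35% in size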
Procedure, shortened: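 1nM USP1/UAF1 + cpd, 15 min RT; start w/ Ub-Rho 150nM final; kinetic FL 480/540 nm, 6 reads q60 s. Buffer 50mM HEPES pH 7.8, 0.5mM EDTA, 1mM TCEP, 0.01% Tween-20, 0.1 mg/ml BSA.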

[27] = molecular target: Estrogen receptor (Homo sapiens) (UniProt P03372); test: qHTS assay for small molecule antagonists of estrogen receptor alpha signaling (AID 588513; active = well fitted curve in the direction sought with a large enough effect in the signal ratio, with a control signal flat, not every such curve was filed as active; the % refers to the signal ratio; note: % is set by controls: 0 for no effect and ±100 for the full control effect)
Procedure, shortened: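 Beta-lactamase reporter, antagonist mode, HEK 293 GripTite cells; 0.5nM E2 stimulus, 18 h, 37 C; CCF4 dye 2 h RT; fluorescence. IC50 and efficacy from Hill fits, normalized to E2 and DMSO.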

[28] = molecular target: Estrogen receptor (Homo sapiens) (UniProt P03372); test: qHTS assay for small molecule agonists of estrogen receptor alpha signaling (AID 588514; calls by dose curve;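 note: 0% = vehicle only and 100% = reference agonist; nearly all actives have a fitted effect of over 70% in size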)
Procedure, shortened: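 Reporter-gene assay. […] controls beta-lactamase in HEK 293 GripTite cells; after 18 hrs with compound, CCF4 substrate is added for 2 hrs and fluorescence is read.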

[29] = molecular target: Bile acid receptor (Homo sapiens) (UniProt Q96RI1); test: qHTS assay for small molecule antagonists of farnesoid X receptor signaling (AID 588526; calls by dose curve; note: % is set by controls: 0 for no effect and ±100 for the full control effect)
Procedure, shortened: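 Antagonist mode: titrated compounds tested against chenodeoxycholic acid stimulation (normalized to 50 uM CDCA and DMSO) in GeneBLAzer HEK293T cells for 16 h. Beta-lactamase read by CCF4 fluorescence; IC50 from Hill fits.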

[30] = molecular target: Glucocorticoid receptor (Homo sapiens) (UniProt P04150); test: qHTS assay for small molecule antagonists of glucocorticoid receptor signaling (AID 588533; active = well fitted inhibition curve with a large enough effect in the signal ratio, with a control signal flat, not every such curve was filed as active; the % refers to the signal ratio)
Procedure, shortened: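 Antagonist-mode qHTS: compound titrations added to GRE-bla HeLa cells, then dexamethasone 2 nM final; 18 h, 37 C. CCF4 FRET fluorescence normalized to dexamethasone and DMSO; IC50 from Hill fit.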

[31] = molecular target: Peroxisome proliferator-activated receptor gamma (Homo sapiens) (UniProt P37231); test: qHTS assay for small molecule agonists of peroxisome proliferator-activated receptor gamma signaling (AID 588536; active = well fitted curve in the direction sought with a large enough effect in the signal ratio, with a control signal flat, not every such curve was filed as active; the % refers to the signal ratio;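 note: 0% = DMSO basal wells and 100% = rosiglitazone at 2 µM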)
Procedure, shortened: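 PPAR-gamma-UAS-bla HEK293 cells in medium with 1% charcoal/dextran-treated FBS were exposed to compounds for 16 h at 37 C. Beta-lactamase activity was read with CCF4 substrate (405 nm excitation, 460/530 nm emission).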

[32] = qHTS assay for small molecule agonists of retinoid X receptor alpha signaling (AID 588544; calls by dose curve); conditions: HEK293T RXRa-UAS-bla, beta-lactamase reporter, 18 h; 530 nm emission
[33] = molecular target: Retinoic acid receptor RXR-alpha (Homo sapiens) (UniProt P19793); test: as above
[34] = molecular target: Thyroid hormone receptor beta (Homo sapiens) (UniProt P10828); test: qHTS assay for small molecule agonists of thyroid hormone receptor beta signaling (AID 588545; calls by dose curve)
Procedure, shortened: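 HEK 293 TR-UAS-bla; agonist mode; 18 hrs, 37 C; CCF4, ex 405/em 460 and 530 nm; norm. T3 10 nM = 100%, DMSO = 0%; Hill fit → EC50, efficacy.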

[35] = molecular target: Thyroid hormone receptor beta (Homo sapiens) (UniProt P10828); test: qHTS assay for small molecule antagonists of thyroid hormone receptor beta signaling (AID 588547; active = well fitted inhibition curve with a large enough effect in the signal ratio, with a control signal flat, not every such curve was filed as active; the % refers to the signal ratio); conditions: TR-UAS-bla HEK293, beta-lactamase ratio, antagonist mode, 18 h
Procedure, shortened: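 TR-UAS-bla GripTite HEK293 cells in 2% charcoal/dextran FBS medium; compounds 0.59 nM to 92 uM with T3 at 0.4nM final, 18 h at 37 C. Beta-lactamase read by CCF4 fluorescence (460/530 nm); Hill fits gave IC50 and efficacy.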

[36] = molecular target: Voltage-gated inwardly rectifying potassium channel KCNH2 (Homo sapiens) (UniProt Q12809); test: qHTS Assay for Small Molecule Inhibitors of the Human hERG Channel Activity (AID 588834);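 note: top concentration of the series differs between compounds; % is set by controls: 0 for no effect and ±100 for the full control effect; lower thallium flux fluorescence means stronger hERG block; nearly all actives have a fitted effect of over 50% in size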
Procedure, shortened: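 Concentration-response qHTS measuring drop in thallium-sensitive dye signal. U2OS cells carrying BacMam hERG; compound exposure ~10 min, then stimulation buffer and 2 min read at 1 sec intervals.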

[37] = molecular target: Luciferin 4-monooxygenase (Photinus pyralis) (UniProt P08659); test: Biochemical firefly luciferase enzyme assay for NPC (AID 624030);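 note: purified P. pyralis luciferase at 10 nM with luciferin and ATP substrate; series mostly up to about 59 µM; 0% = DMSO and -100% = full luciferase inhibition by PTC124 control; nearly all actives have a fitted effect of over 70% in size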
Procedure, shortened: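 Purified P. pyralis luciferase at 10 nM in 50 mM Tris Acetate (final), luminescence read within 5 minutes of enzyme addition to compounds. Activity normalised to PTC124 versus DMSO; concentration-response curves classed by r2, magnitude and activity.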

[38] = S16 Schwann cell viability assay (CellTiter-Glo assay) (AID 624031);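 note: cellular ATP luminescence as a viability measure; series mostly up to about 58 µM; plate controls were DMSO-treated cells for no effect and cell-free wells for full effect; nearly all actives have a fitted effect of over 70% in size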
Procedure, shortened: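 Native S16 Schwann cells (rat), serum-containing medium, overnight attachment then 24 h drug exposure at 37 °C/5% CO2. CellTiter-Glo ATP signal; normalized to cell-free and vehicle wells.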

[39] = S16 Schwann cell PMP22 intronic element beta-lactamase assay (AID 624044; calls by dose curve;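 note: 0% = DMSO and -100% = potassium clavulanate positive control; nearly all actives have a fitted effect of over 15% in size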)
Procedure, shortened: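 Rat S16 Schwann cells with beta-Lac driven by a PMP22 intronic element, compound-treated 24 h at 37 °C. LiveBLAzer FRET B/G read: 460 nm normalized to potassium clavulanate vs DMSO; 535 nm FRET as viability; concentration-effect curves classified.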

Estrogen receptor (Homo sapiens), sequence (P03372 whole entry, looked up): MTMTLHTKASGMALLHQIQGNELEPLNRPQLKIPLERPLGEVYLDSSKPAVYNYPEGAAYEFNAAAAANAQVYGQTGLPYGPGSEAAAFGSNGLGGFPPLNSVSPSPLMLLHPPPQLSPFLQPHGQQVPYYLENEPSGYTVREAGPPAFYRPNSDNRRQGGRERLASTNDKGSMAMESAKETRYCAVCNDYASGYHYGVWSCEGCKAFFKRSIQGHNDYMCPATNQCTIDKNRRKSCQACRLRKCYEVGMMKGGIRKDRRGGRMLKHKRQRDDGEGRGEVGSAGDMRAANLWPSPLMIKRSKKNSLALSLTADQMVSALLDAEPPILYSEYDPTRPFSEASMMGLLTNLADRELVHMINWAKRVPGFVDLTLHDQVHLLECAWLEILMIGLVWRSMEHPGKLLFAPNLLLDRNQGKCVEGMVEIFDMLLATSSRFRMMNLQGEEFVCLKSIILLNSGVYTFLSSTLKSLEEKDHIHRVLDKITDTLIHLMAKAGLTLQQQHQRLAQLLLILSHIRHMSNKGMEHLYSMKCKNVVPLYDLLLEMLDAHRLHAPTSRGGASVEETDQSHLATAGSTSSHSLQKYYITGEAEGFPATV
Thyroid hormone receptor beta (Homo sapiens), sequence (P10828 whole entry, looked up): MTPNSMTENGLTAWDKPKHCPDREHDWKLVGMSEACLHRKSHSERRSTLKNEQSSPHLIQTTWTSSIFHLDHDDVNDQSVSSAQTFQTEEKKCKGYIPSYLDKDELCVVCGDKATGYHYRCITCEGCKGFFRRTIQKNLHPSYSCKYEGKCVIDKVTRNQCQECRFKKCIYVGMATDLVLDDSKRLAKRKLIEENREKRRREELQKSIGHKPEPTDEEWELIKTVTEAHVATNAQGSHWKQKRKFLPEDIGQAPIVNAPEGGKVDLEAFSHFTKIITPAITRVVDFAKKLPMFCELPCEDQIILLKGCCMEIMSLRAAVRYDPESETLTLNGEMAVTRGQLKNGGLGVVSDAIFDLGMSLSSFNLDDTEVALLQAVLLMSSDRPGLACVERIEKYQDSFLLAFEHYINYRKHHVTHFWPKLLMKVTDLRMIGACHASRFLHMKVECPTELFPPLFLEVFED
Retinoic acid receptor RXR-alpha (Homo sapiens), sequence (P19793 whole entry, looked up): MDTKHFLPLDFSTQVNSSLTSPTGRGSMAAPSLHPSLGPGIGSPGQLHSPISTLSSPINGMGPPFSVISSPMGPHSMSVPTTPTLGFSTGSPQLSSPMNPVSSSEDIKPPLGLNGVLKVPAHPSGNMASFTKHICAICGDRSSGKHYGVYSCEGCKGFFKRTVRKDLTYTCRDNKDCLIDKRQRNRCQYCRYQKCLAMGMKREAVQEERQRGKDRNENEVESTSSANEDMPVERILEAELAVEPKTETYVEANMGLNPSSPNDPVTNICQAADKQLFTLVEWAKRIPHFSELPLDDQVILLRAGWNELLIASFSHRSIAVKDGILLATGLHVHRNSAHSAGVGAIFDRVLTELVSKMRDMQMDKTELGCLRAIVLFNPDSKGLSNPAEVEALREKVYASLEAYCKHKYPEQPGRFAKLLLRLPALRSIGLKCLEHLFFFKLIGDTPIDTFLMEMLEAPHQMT
Luciferin 4-monooxygenase (Photinus pyralis), sequence (P08659 whole entry, looked up): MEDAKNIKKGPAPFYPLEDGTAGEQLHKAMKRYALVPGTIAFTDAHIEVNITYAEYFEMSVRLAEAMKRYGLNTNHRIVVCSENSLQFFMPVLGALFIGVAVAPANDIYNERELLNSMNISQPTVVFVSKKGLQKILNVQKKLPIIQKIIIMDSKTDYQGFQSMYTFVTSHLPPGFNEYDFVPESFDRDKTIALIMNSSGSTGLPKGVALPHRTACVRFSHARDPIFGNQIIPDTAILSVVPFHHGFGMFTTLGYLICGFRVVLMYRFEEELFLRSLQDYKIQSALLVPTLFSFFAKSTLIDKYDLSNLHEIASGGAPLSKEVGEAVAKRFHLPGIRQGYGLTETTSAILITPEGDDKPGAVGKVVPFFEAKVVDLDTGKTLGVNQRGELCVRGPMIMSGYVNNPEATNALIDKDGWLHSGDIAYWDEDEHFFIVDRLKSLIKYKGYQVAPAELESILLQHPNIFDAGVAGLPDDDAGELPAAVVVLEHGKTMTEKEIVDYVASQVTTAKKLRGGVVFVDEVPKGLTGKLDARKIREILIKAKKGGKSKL
Voltage-gated inwardly rectifying potassium channel KCNH2 (Homo sapiens), sequence (Q12809 whole entry, looked up): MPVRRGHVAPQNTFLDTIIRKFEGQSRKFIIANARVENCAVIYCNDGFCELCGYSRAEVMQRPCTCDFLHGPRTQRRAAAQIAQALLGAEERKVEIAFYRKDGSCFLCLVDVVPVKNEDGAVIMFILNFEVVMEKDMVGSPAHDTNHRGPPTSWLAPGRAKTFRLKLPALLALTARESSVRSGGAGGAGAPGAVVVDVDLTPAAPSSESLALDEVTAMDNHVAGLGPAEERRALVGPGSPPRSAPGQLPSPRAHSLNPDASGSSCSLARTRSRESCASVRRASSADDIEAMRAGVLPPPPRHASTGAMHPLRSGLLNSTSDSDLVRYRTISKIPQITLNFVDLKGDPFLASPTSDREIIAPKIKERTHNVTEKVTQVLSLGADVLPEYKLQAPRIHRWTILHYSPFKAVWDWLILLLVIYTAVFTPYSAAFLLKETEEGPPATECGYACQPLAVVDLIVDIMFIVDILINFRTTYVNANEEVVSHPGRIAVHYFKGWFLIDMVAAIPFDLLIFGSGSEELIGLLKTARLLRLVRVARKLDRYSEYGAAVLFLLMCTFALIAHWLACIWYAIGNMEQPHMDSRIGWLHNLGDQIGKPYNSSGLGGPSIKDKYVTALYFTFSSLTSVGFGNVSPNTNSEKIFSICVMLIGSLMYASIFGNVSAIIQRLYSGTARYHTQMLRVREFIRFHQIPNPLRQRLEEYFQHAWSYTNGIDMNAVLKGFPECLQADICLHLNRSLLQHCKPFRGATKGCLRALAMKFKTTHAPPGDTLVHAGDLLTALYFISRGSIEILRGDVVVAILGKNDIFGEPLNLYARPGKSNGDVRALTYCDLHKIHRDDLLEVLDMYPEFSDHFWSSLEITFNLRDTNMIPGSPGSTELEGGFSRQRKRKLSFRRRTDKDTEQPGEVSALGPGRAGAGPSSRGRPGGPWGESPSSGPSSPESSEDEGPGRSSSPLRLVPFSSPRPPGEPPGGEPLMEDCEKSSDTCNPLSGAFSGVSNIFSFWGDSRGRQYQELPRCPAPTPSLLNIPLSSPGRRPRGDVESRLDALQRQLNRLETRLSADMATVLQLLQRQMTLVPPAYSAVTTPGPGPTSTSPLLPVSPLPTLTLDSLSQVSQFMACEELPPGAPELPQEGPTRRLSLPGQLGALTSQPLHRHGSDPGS
Peroxisome proliferator-activated receptor gamma (Homo sapiens), sequence (P37231 whole entry, looked up): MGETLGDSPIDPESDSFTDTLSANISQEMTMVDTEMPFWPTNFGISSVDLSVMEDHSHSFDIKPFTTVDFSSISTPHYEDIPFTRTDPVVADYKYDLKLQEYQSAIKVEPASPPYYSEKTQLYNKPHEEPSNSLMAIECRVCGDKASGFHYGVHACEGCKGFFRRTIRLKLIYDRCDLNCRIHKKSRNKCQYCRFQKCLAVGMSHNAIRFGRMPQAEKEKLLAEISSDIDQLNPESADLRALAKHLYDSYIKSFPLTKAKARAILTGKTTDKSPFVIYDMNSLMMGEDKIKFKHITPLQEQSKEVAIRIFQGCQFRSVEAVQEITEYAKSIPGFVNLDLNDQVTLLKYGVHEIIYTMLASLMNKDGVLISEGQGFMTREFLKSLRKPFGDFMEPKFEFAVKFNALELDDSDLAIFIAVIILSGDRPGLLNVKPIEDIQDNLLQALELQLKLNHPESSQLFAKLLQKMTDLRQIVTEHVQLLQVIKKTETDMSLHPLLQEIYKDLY
ATP-dependent 6-phosphofructokinase (Trypanosoma brucei brucei), sequence (O15648 whole entry, looked up): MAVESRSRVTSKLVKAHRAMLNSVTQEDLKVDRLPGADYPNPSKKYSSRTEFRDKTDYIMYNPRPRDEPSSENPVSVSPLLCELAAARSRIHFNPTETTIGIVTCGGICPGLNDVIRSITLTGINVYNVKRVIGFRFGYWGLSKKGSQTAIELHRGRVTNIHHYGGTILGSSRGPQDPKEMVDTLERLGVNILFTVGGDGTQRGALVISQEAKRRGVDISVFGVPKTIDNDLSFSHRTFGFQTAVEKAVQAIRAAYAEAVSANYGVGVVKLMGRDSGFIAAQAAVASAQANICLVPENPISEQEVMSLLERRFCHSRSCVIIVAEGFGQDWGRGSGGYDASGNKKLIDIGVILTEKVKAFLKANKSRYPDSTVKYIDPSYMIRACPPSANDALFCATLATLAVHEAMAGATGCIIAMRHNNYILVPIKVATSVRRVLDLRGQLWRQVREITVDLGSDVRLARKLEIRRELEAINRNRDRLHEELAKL
Ubiquitin carboxyl-terminal hydrolase 1 (Homo sapiens), sequence (O94782 whole entry, looked up): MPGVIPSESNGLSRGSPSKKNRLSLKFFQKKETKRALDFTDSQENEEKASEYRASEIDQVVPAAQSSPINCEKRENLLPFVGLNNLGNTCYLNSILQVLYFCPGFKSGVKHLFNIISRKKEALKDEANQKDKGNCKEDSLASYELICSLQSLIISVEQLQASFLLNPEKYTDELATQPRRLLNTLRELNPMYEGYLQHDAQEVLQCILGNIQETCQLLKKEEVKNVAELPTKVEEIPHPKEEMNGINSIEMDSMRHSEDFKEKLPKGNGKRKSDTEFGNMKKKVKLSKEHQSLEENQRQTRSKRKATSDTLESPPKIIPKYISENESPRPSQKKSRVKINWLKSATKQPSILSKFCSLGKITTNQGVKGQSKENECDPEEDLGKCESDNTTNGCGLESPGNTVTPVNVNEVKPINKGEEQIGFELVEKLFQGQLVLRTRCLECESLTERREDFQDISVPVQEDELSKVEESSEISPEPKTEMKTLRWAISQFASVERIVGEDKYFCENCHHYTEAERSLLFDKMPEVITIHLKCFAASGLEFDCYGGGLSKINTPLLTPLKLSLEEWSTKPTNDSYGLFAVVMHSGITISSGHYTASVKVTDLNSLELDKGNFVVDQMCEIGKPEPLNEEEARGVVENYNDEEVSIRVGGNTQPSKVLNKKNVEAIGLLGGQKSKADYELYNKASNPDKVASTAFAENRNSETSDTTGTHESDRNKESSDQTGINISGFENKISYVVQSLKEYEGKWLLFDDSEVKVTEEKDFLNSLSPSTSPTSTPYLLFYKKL

C[C@@H]1[C@H](O)[C@@H](C)/C=C/C=C/C=C/C=C/C=C/C=C/C=C/[C@H](O[C@@H]2O[C@H](C)[C@@H](O)[C@H](N)[C@@H]2O)C[C@@H]2O[C@](O)(C[C@@H](O)C[C@@H](O)[C@H](O)CC[C@@H](O)C[C@@H](O)CC(=O)O[C@H]1C)C[C@H](O)[C@H]2C(=O)O
19.3%: max response [32]
inactive: outcome [1] | outcome [2] | outcome [3] | outcome [4] | outcome [5] | outcome [6] | outcome [7] | outcome [8] | outcome [9] | outcome [10] | outcome [11] | outcome [12] | outcome [13] | outcome [14] | outcome [15] | outcome [16] | outcome [17] | outcome [18] | outcome [19] | outcome [20] | outcome [21] | outcome [22] | outcome [23] | outcome [24] | outcome [25] | Potency [26] | outcome [27] | outcome [28] | Potency [29] | Potency [30] | outcome [31] | outcome [33] | outcome [34] | activity change % (negative = inhibition) [35] 2.02% | Potency [36] | Potency [37] | outcome [38] | outcome [39]
